Test results as given in PubChem BioAssay AID2391 (Southern Research Specialized Biocontainment Screening …, 2010).
In all, about 310,000 compounds went through this assay and about 410 (0.13%) were called active. Roughly 2% stayed inconclusive and do not appear here. No rule for the calls is given here. Not all results are given here. Results with a measured potency or affinity are listed apart.

Test: inhibition of RSV-induced cytopathic effect – HEp-2 cells, primary 10 µM value included (AID 2391)
Conditions: at 10 µM, hits give high values

Structure (SMILES) | CPE inhibition
COc1ccc(NC(=O)c2sc3nc(-c4cccnc4)ccc3c2N)cc1OC | 1.58% (inactive)
COc1ccc(-c2ccc3c(N)c(C(=O)c4ccc(OC)c(OC)c4)sc3n2)cc1 | 1.75% (inactive)
O=C(Nc1nc(-c2ccccc2)cs1)c1cccc([N+](=O)[O-])c1C(=O)O | 0.63% (inactive)
CCCC(=O)Oc1ccc(C2NC(=O)c3ccccc3O2)cc1OC (stereo not drawn) | -0.32% (inactive)
CCNS(=O)(=O)c1ccc(CCC(=O)NCc2ccccn2)cc1 | -0.26% (inactive)
CS(=O)(=O)N1N=C(c2ccco2)CC1c1ccc(Br)cc1 (stereo not drawn) | -1.1% (inactive)
CCOc1c(Cl)cc(CNCc2ccccn2)cc1OC | 0.14% (inactive)
C/C(N)=C(/C#N)C(=O)COC(=O)CNS(=O)(=O)c1ccc(C)cc1 | 0.79% (inactive)
C/C(N)=C(/C#N)C(=O)COC(=O)CNS(=O)(=O)c1c(F)cccc1F | 1.63% (inactive)
CCOC(=O)c1sc(=NC(=O)c2ccc(OC(C)C)cc2)n(C)c1C | -0.02% (inactive)
Cc1cc[n+](C(C)C(=O)c2ccc(Cl)cc2)cc1 (stereo not drawn) | 0.43% (inactive)
COC(=O)C1=C(N)Oc2cc(C)n(Cc3ccccc3)c(=O)c2C1c1ccccc1 (stereo not drawn) | 3.61% (inactive)
O=C(Nc1ccccc1N1CCN(C(=O)c2ccc(Cl)cc2)CC1)c1ccc(Br)cc1 | 10.3% (inactive)
CC(C)(C)NC(=O)COC(=O)c1ccccc1Nc1ccc(SC(F)F)cc1 | 20.3% (inactive)
CN(C)C(=O)COC(=O)c1ccccc1OCC(=O)Nc1ccc(SC(F)F)cc1 | 0.56% (inactive)
Clc1cc2nc[nH]c2cc1Cl | 2.89% (inactive)
c1ccc2[nH]cnc2c1 | 3.25% (inactive)
OCc1cn(-c2ccc(Cl)cc2)nn1 | 0.61% (inactive)
COc1cc(NC(=O)C2CC(=O)N(CCc3ccc(F)cc3)C2)cc(OC)c1OC (stereo not drawn) | 1.32% (inactive)
CCn1c2ccc(F)cc2c2nnc(NN)nc21 | 8.49% (inactive)

Structure (SMILES) | CPE inhibition
CCCn1c2ccc(F)cc2c2nnc(NN)nc21 | 2.66% (inactive)
Cc1nn(-c2ccccc2)cc1/C=N/NS(=O)(=O)c1ccccc1 | 0.36% (inactive)
O=S(=O)(c1cccc(-c2csc(-c3cccnc3)n2)c1)N1CCOCC1 | 18.8% (inactive)
Cc1nc(-c2cccc(S(=O)(=O)N3CCOCC3)c2)cs1 | 2.05% (inactive)
CC(C)(C)c1ccc(C(=O)c2c[nH]c(C(=O)NCCCn3ccnc3)c2)cc1 | 15.1% (inactive)
CC(C)[C@H](NC(=O)N1CCn2c1nc1ccccc12)C(=O)NCc1ccc(F)cc1 | 7.05% (inactive)
CC(C)[C@H](NC(=O)N1CCn2c1nc1ccccc12)C(=O)NCc1ccco1 | 5.22% (inactive)
COc1cc(C(=O)NNC(=O)COc2ccccc2Cl)ccc1OCC(=O)N1CCOCC1 | 0.6% (inactive)
O=C(Nc1cccc(NC(=O)c2ccccc2Cl)c1)c1ccco1 | 2.07% (inactive)
c1ccc(N2CCN(c3ncnc4scc(-c5cccs5)c34)CC2)cc1 | 12.1% (inactive)
COc1ccccc1C(=O)NCCCNc1ccc([N+](=O)[O-])cc1 | 0.97% (inactive)
CCn1c(=O)c2cc(C(=O)N(C)c3ccc(OC)cc3OC)sc2c2ccccc21 | 13.1% (inactive)
CCn1c(=O)c2cc(C(=O)N(C)c3ccccc3F)sc2c2ccccc21 | 17.4% (inactive)
Cc1ccc(-c2nn(-c3ccccc3)cc2CN(Cc2ccccc2)C(=O)c2ccco2)o1 | 22.2% (inactive)
Cc1c(CC(=O)N[C@@H](C)C(=O)O)c(=O)oc2c(C)c3occ(-c4ccccc4)c3cc12 | 6.88% (inactive)
CCCCC(NC(=O)Cc1c(C)c2cc3c(C)c(C)oc3c(C)c2oc1=O)C(=O)O (stereo not drawn) | 1.13% (inactive)
COc1ccc(Cl)cc1N(C(C)C(=O)O)S(C)(=O)=O (stereo not drawn) | 1.24% (inactive)
CC(C)COc1ccc(C(=O)NNC(=O)c2ccc(=O)[nH]c2)cc1 | 0.85% (inactive)
CCCCn1c(N)c(N(CCOC)C(=O)c2cc(CC)c(C)s2)c(=O)[nH]c1=O | 0.21% (inactive)
COc1ccccc1N(Cc1ccccc1)S(=O)(=O)c1cccc(C(=O)Nc2ccccn2)c1 | 40.2% (inactive)

Structure (SMILES) | CPE inhibition
COc1ccccc1N(Cc1ccccc1)S(=O)(=O)c1cccc(C(=O)Nc2ccc(C)cn2)c1 | 40.7% (inactive)
Cc1ccc(N(CCC#N)C(=O)COC(=O)C2CCN(S(=O)(=O)c3ccc(C)c(C)c3)CC2)cc1 | 3.94% (inactive)
COCCN(C(=O)CSc1nnc(-c2ccc(Cl)cc2)o1)c1c(N)n(CC(C)C)c(=O)[nH]c1=O | 2.35% (inactive)
CCN(CC)c1ccc(-c2nnc(SCC(=O)N(CCOC)c3c(N)n(CC(C)C)c(=O)[nH]c3=O)o2)cc1 | 8.83% (inactive)
CCc1cc(=O)oc2cc(OC(C)=O)cc(OC(C)=O)c12 | 5.44% (inactive)
COc1cc(OC)c2c(C)cc(=O)oc2c1 | 0.35% (inactive)
CCOc1ccccc1N(CC(=O)N1CCC(C(N)=O)CC1)S(=O)(=O)c1ccc(SC)cc1 | 1.65% (inactive)
Cc1ccc(Cl)cc1NC(=O)CSc1sc2c(O)cc(=O)[nH]c2c1C#N | -0.05% (inactive)
Cc1ccc(C)c(OCC(=O)NCC(c2ccco2)N2CCCCC2)c1 (stereo not drawn) | -1.03% (inactive)
OCCOCCn1c(C(CO)Nc2nc(-c3ccc(Cl)cc3)cs2)nc2ccccc21 (stereo not drawn) | 9.48% (inactive)
c1ccc(Nc2nc(-c3ccncc3)nc3ccccc23)cc1 | 4.52% (inactive)
Fc1ccc(Nc2nc(-c3ccncc3)nc3ccccc23)cc1 | 4.4% (inactive)
COc1ccc(C(=O)NCCn2cc(SCC(=O)NCC3CCCO3)c3ccccc32)cc1 (stereo not drawn) | 0.51% (inactive)
Cc1ccc(NC(=O)C2CCN(S(=O)(=O)c3ccc(F)cc3)CC2)cc1 | -1.19% (inactive)
Cc1ccc(S(=O)(=O)N2CCC(C(=O)Nc3ccc(S(=O)(=O)N4CCCC4)cc3)CC2)cc1 | 0.34% (inactive)
CC(NC(=O)c1ccccc1NC(=O)c1ccccc1)C(=O)N1CCOCC1 (stereo not drawn) | 3.72% (inactive)
Cc1ccc2[nH]c3c(c2c1)CN(C)CC3 | -0.58% (inactive)
CN1CCc2[nH]c3ccc(C(=O)NN)cc3c2C1 | -1.2% (inactive)
